Hits are enriched below; roughly 2.8% of the tested compounds scored in any of these assays.
DRD3 agonist = activates the human D3 dopamine receptor; P35462; D3R DiscoveRx beta-arrestin cells, luminescence, 90 min; max activation, %; actives 0.58% (n = 410,000); AID 652048; in the data active = max activation above about 30%; note: 0% is about no effect
Target sequence (P35462 whole entry, looked up): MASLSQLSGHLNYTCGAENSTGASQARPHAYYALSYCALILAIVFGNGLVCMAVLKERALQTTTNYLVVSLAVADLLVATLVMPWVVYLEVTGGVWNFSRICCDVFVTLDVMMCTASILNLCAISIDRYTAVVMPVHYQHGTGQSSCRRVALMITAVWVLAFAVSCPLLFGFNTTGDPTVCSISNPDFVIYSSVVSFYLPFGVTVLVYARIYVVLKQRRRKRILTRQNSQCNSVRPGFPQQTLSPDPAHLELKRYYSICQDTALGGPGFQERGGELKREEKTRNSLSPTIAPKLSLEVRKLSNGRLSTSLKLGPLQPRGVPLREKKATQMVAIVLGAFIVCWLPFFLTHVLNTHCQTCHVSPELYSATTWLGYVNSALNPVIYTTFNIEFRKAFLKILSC
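Cells at 1500/well, incubated overnight, then treated with pinned compounds (dopamine as control) for 90 min at 37 degrees C. DiscoveRx reagent added for 30 - 60 minutes at room temperature; luminescence read.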
PI4K2A block = PI4K2A (human) kinase inhibition | actives 0.13% (n = 420,000) | Q9BTU6 | activity change, negative = inhibition, % at 76.9 µM | purified PI4K2A, ADP-Glo luminescence, 1 h; active compounds read low; in the data active = activity change below about -50%; inconclusive = mostly about -30% to -49%;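 note: -100% = wells without enzyme as full effect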
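ADP-Glo luminescence measured ADP generated by PI4K2A enzyme (4 ug/mL before mixing) with 1.2 mM PI substrate (pre-mix) and 300 microM ATP (pre-mix). Tris pH7.5 buffer with MgCl2, Triton X-100; 1 h reaction at ambient temperature.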
LDHA inh = LDHA (human) enzyme inhibition | activity change, % (values are at about 110 or 230 µM) | purified LDHA, NADH/diaphorase-resazurin fluorescence; active compounds read low | actives 0.15% (n = 480,000) | P00338; in the data active = activity change below about -30%; inconclusive = mostly about -25% to -30%;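 note: plate controls were DMSO wells for no effect and wells without enzyme for full effect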
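Remaining NADH was detected by diaphorase (0.133 mg/mL) converting 37 µM resazurin to fluorescent resorufin, read at 0 and 20 minutes. The preceding 5-minute room-temperature reaction used 2 nM LDHA, 0.2 mM sodium pyruvate and 0.06 mM NADH at pH 7.4.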
DRD3 antagonist = antagonists of human D3 dopamine receptor | D3R cells, DiscoveRx beta-arrestin luminescence, antagonist mode; active compounds read low | max response, negative = inhibition, % | actives 2.5% (n = 360,000) | AID 652054; in the data active = max response below about -50%; inconclusive = no clear call, values can overlap the other calls; note: % is set by controls: 0 for no effect and ±100 for the full control effect
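Cells plated overnight at 1500 cells/well, then exposed to library compounds with dopamine controls for 90 minutes at 37 degrees C. DiscoveRx reagent added for 30–60 minutes at room temperature; luminescence read, quantitative HTS format.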
RGS4 inhibitor = human RGS4 inhibition | Potency, µM (doses to about 114 µM), for the others: top-dose activity change, negative = inhibition, most hits filed as inhibitors | actives 0.039% (n = 390,000) | P49798 | Transcreener GDP fluorescence polarization, RGS4-accelerated GTP hydrolysis; active = well fitted inhibition curve with a large enough effect; inconclusive = small, poorly fitted or top-dose-only effect; inactive = no such curve, though single readings can be large or run the other way; note: potency is the fitted concentration of half-maximal effect; % is set by controls: 0 for no effect and ±100 for the full control effect; nearly all actives have a fitted effect of over 75% in size
Target sequence (P49798 whole entry, looked up): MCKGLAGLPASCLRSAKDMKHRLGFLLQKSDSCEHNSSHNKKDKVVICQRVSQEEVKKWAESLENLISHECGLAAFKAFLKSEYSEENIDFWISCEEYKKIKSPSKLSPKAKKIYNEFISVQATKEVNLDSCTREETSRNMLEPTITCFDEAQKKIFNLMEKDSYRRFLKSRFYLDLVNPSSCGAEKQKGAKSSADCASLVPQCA
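MLSMR compounds (23 nl, pin-transferred) preincubated 10 min at room temperature with a 500nM (2x) first reagent, then RGS4 at 900nM (2x) plus Transcreener GDP mix added; fluorescence polarization (620/688 nm) read before and after 90 min at 30 °C.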
Akt phos inh = inhibitors of Akt phosphorylation; actives 0.32% (n = 360,000); AID 651550; Neuro2A IGF-stimulated pAkt S473 HTRF, 20 min; active compounds read low; activity change, % for hits at 50 µM; in the data active = activity change below about -80%; inconclusive = mostly about -51% to -80%; note: % is set by controls: 0 for no effect and ±100 for the full control effect
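Neuro2A cells (4,500/well, DMEM with 0.5% FBS) were treated with compound at a single 50 µM final concentration, stimulated with 6 nM IGF for 20 min at 37 °C, and lysed. Phospho-Akt Ser473 was read by HTRF as 665/615 ratio ×10^4.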
An asterisk follows results filed as active; i = inactive; u = inconclusive; x = no result given; [ ] = dose if it differs, or a comment.

SMILES	DRD3 agonist	PI4K2A block	LDHA inh	DRD3 antagonist	RGS4 inhibitor	Akt phos inh
CCn1c(C)nc2cc(-c3nnc(-c4c(-c5ccccc5)noc4C)o3)ccc21	41.1*	-3.4	-4.9	87.0	-37.1%	i
O=C(CCN1CCN(c2ccccc2)CC1)Nc1cccc(Br)c1	3.0	1.0	-0.8	-72.5*	-14.9%	i
O=C(NCc1nc2ccccc2[nH]1)C1=C[C@H](C2CCCCC2)C[C@H](OCc2ccc(CO)cc2)O1	41.2*	6.9	0.4	59.8	-5.3%	i
Cn1c(Oc2ccc(F)c(F)c2)c(C#N)c(=O)n(C)c1=O	x	x	6.1	x	x	x
O=C1c2cc(O)cc(O)c2C(=O)c2c1cc(O)c([C@@H](CO)CCO)c2O	-20.9	-5.6	-13.0	-53.1*	-6.9%	i
CCOc1ccc(CCNC(=O)C2CCC(=O)N2CCc2ccccc2)cc1OCC (centres undefined)	2.2	-0.3	-5.5	16.8	9.3%	-82.0%*
CC(C)CCNC(=O)CN(Cc1ccco1)C(=O)c1snc(C(N)=O)c1N	-5.3	0.8	-2.3	-13.6	17.8%	i
Cc1ccc(S(=O)(=O)Nc2nc3ccccc3nc2Nc2ccc(C(=O)O)cc2)c(C)c1	x	x	-9.5	x	x	x
O=C(Nc1nc2n(n1)C(c1ccc(Cl)cc1)CC(c1ccc(Cl)cc1)N2)c1ccco1 (centres undefined)	-11.5	-2.6	1.5	-53.5*	22.6%	x
CCc1nc(N2CCN(C(=O)c3ccco3)CC2)c(C#N)c2c1COC(C)(C)C2	7.8	-4.9	-5.3	12.2	-17.1%	i
CS(=O)(=O)N1CCN(Cc2nc3ccsc3c(=O)[nH]2)CC1	x	x	17.5	x	x	x
CC1Nc2ncnc(N3CCN(c4ccccc4)CC3)c2N(Cc2ccccc2)C1=O (centres undefined)	-69.0	-3.1	-4.3	-110.3*	15.2%	i
CCOC(=O)C1=C(C)N(Cc2ccccc2)C(=O)NC1c1ccccc1OS(=O)(=O)c1ccccc1[N+](=O)[O-] (centres undefined)	45.6*	-1.1	0.0	0.0	3.4%	i
COc1ccc(C(=O)Nc2nc3ccccc3s2)c(OC)c1	5.7	-28.8	-5.4	5.7	-44.0%[56.9 µM]	i
O=C(CCc1ncc(-c2ccccc2F)o1)Nc1ccccc1N1CCOCC1	x	x	5.5	x	x	x
C[C@@H](CN1C2=NC[C@H](Cc3ccc(O)cc3)N2C[C@H]1Cc1ccc(O)cc1)NC(=O)CCC1CCCCC1	-19.1	-1.5	1.8	-15.2	2.0%	i
CSc1ccc(COC(=O)Cc2c[nH]c3ccccc23)cc1	x	x	6.5	x	x	x
COC(=O)c1ccc(NS(=O)(=O)c2cc(-c3cc(C)no3)ccc2OC)cc1	0.9	0.6	-3.1	-51.5*	9.9%	i
CSc1ncccc1C(=O)NCCc1ccccc1	-11.8	-2.6	-1.2	11.6	4.7%	i
O=[N+]([O-])c1ccc(CN2CC(N3CCN(CCO)CC3)CS2(=O)=O)cc1 (centres undefined)	-10.9	-5.2	0.8	0.0	x	i
CCOc1ccc(NC(=O)c2nc(S(=O)(=O)Cc3ccccc3C)ncc2Cl)cc1	x	x	-1.3	x	x	x
CCOC(=O)C1(CC2CC2)CCN(Cc2cc(Cl)c(O)c(OC)c2)CC1	-11.6	3.7	2.7	-3.1	-9.8%	i
CCOC(=O)C1C(=O)NC(N2CCN(Cc3ccccc3)CC2)=NC1c1ccccc1 (centres undefined)	-3.6	-9.5	-14.2	-27.8	16.1%	-86.6%*
COc1ccc(CCNC(=O)CCn2cccc2)cc1OC	4.5	2.9	-6.4	10.8	-0.7%	-101.3%*
COc1ccc(CNC(=O)Cc2c(C)c3cc(Cl)c(OC)cc3oc2=O)cc1	x	x	-2.3	x	x	x
SMILES	DRD3 agonist	PI4K2A block	LDHA inh	DRD3 antagonist	RGS4 inhibitor	Akt phos inh
Cc1cccc(S(=O)Cc2ccc(C(=O)NC3CCN(Cc4ccccc4)CC3)o2)c1 (centres undefined)	-21.1	6.1	-2.1	-67.3*	-19.6%[56.9 µM]	i
O=C(O)CCn1cc(-c2ccc(Cl)cc2)nc1-c1ccc(Cl)nc1	8.5	5.9	-7.8	0.0	-22.8%	i
O=[N+]([O-])c1ccc(O)c(C=Nc2ccc3c(c2)OCCO3)c1	2.8	-6.4	1.1	-14.4	7.2%	i
Cc1ccc(CN2C(=O)C(C)Nc3ncnc(N4CCOCC4)c32)cc1 (centres undefined)	-16.2	-6.3	-9.2	u	8.4%	i
O=C(Nc1ccc(Cl)cc1)C(Cl)C(=O)c1ccccc1 (centres undefined)	-29.3	-13.6	-1.6	-52.3*	u	i
O=C(CSc1nnc(COc2ccc(Cl)cc2)o1)Nc1ccccc1	0.2	0.4	-14.1	x	23.6%	x
COc1ccc(Cl)cc1NS(=O)(=O)c1cc(-c2cc(C(F)(F)F)on2)ccc1OC	x	x	17.1	x	x	x
NC1=NC(=O)C(CC(=O)NCc2ccccc2)S1 (centres undefined)	3.5	-5.5	0.3	-65.0*	-47.2%	i
O=c1c(C(c2ccc(O)cc2)c2c(O)nc3n(c2=O)CCS3)c(O)nc2n1CCS2	1.2	u	-5.9	11.8	u	i
CSc1ccc(/C=N/NC(=O)c2ccc(C)c(C)c2)cc1	-1.8	1.5	-48.4*	-13.5	u	i
NNC(=O)c1cccc([N+](=O)[O-])c1	x	x	8.5	x	x	x
CCn1c(SCC(=O)NCc2ccc(C)cc2)nnc1-c1ccncc1	-0.4	0.1	-1.5	-9.1	-13.0%	i
COc1ccccc1N1CCN(C(=O)CCc2ccccc2)CC1	5.0	-12.1	-0.6	6.4	19.0%	i
Cc1ccc(CNC(=O)C2CCC(=O)N2CCc2ccccc2)cc1 (centres undefined)	17.5	-1.6	-2.6	-57.0*	22.3%	i
Cc1nc2ccccc2c(=O)n1NC(=O)Cc1ccc(Br)cc1	10.4	-1.7	-4.0	24.1	-1.0%	-81.1%*
COc1cc(CN(C)CCc2ccccn2)cc(OC)c1OC	-5.6	10.4	-30.6*	14.9	2.9%	i
Cn1c(-c2ccc(F)c(F)c2)cc2onc(-c3ccccc3)c2c1=O	35.3*	1.8	-8.8	19.9	-5.1%	i
COc1ccc(-c2cn(CCC(=O)O)c(-c3ccc(Cl)nc3)n2)cc1	51.5*	-3.9	2.2	37.2	-2.0%	i
COc1ccc(NC(=O)c2csc3c2CCCCC3)cc1	6.8	2.2	1.2	x	8.0%	x
COc1ccc(N=c2ssnc2Cl)cc1	-6.0	12.4	-1.8	-55.2*	-59.0%[11.4 µM]	i
Cc1ccc(-c2n[nH]c(=O)c3ccccc23)cc1S(=O)(=O)N(C)C	9.5	2.4	-3.4	16.5	13.2%	i

Screens deposited in PubChem by National Center for Advancing Translational Sciences (NCATS).
